# Columns and labels:
# Test in all cases: SPOT peptide array binding signal intensity (averaged, normalized) (arbitrary units (background-subtracted, floor 0; scale differs between SH3 domains)); higher = stronger binding of the SH3 domain to the peptide
# AgAbp1 = target: AgAbp1
# Description: (§1)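 GST-tagged SH3 domains from S. cerevisiae (Sc), A. gossypii (Ag), C. albicans (Ca) and S. pombe (Sp) were incubated at 10 ug/ml overnight at 4 C on cellulose SPOT membranes carrying 292 synthetic 15-mer peptides mined from the S. cerevisiae proteome (cysteines replaced by serines). Binding was detected with anti-GST antibody, HRP secondary and chemiluminescence, quantified with Genespotter, and reported as normalized spot intensities averaged over biological replicates.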
# AgBbc1 = target: AgBbc1
# Description: as §1
# AgBem1-D1 = target: AgBem1-D1
# Description: as §1
# AgBzz1-D1 = target: AgBzz1-D1
# Description: as §1
# AgBzz1-D2 = target: AgBzz1-D2
# Description: as §1
# AgCyk3 = target: AgCyk3
# Description: as §1
# AgFus1 = target: AgFus1
# Description: as §1
# AgHof1 = target: AgHof1
# Description: as §1
# AgHse1 = target: AgHse1
# Description: as §1
# AgLsb1 = target: AgLsb1
# Description: as §1
# AgLsb4 = target: AgLsb4
# Description: as §1
# AgMyo5 = target: AgMyo5
# Description: as §1
# AgNbp2 = target: AgNbp2
# Description: as §1
# AgRvs167 = target: AgRvs167
# Description: as §1
# AgSho1 = target: AgSho1
# Description: as §1
# AgSla1-D1-D2 = target: AgSla1-D1-D2
# Description: as §1
# AgSla1-D3 = target: AgSla1-D3
# Description: as §1
# CaAbp1-D1 = target: CaAbp1-D1
# Description: as §1
# CaAbp1-D2 = target: CaAbp1-D2
# Description: as §1
# CaBbc1 = target: CaBbc1
# Description: as §1
# CaBem1-D1 = target: CaBem1-D1
# Description: as §1
# CaBzz1-D1 = target: CaBzz1-D1
# Description: as §1
# CaBzz1-D2 = target: CaBzz1-D2
# Description: as §1
# CaCyk3 = target: CaCyk3
# Description: as §1
# CaFus1 = target: CaFus1
# Description: as §1
# CaHof1 = target: CaHof1
# Description: as §1
# CaHse1 = target: CaHse1
# Description: as §1
# CaLsb1 = target: CaLsb1
# Description: as §1
# CaLsb4 = target: CaLsb4
# Description: as §1
# CaMyo5 = target: CaMyo5
# Description: as §1
# CaNbp2 = target: CaNbp2
# Description: as §1
# CaRvs167 = target: CaRvs167
# Description: as §1
# CaRvs167-3 = target: CaRvs167-3
# Description: as §1
# CaSho1 = target: CaSho1
# Description: as §1
# CaSla1-D1-D2 = target: CaSla1-D1-D2
# Description: as §1
# CaSla1-D3 = target: CaSla1-D3
# Description: as §1
# ScAbp1 = target: ScAbp1
# Description: as §1
# ScBbc1 = target: ScBbc1
# Description: as §1
# ScBem1-D1 = target: ScBem1-D1
# Description: as §1
# ScBzz1-D1 = target: ScBzz1-D1
# Description: as §1
# ScBzz1-D2 = target: ScBzz1-D2
# Description: as §1
# ScCyk3 = target: ScCyk3
# Description: as §1
# ScFus1 = target: ScFus1
# Description: as §1
# ScHof1 = target: ScHof1
# Description: as §1
# ScHse1 = target: ScHse1
# Description: as §1
# ScLsb1 = target: ScLsb1
# Description: as §1
# ScLsb2 = target: ScLsb2
# Description: as §1
# ScLsb3 = target: ScLsb3
# Description: as §1
# ScLsb4 = target: ScLsb4
# Description: as §1
# ScMyo3 = target: ScMyo3
# Description: as §1
# ScMyo5 = target: ScMyo5
# Description: as §1
# ScNbp2 = target: ScNbp2
# Description: as §1
# ScPex13 = target: ScPex13
# Description: as §1
# ScRvs167 = target: ScRvs167
# Description: as §1
# ScSho1 = target: ScSho1
# Description: as §1
# ScSla1-D1-D2 = target: ScSla1-D1-D2
# Description: as §1
# ScSla1-D3 = target: ScSla1-D3
# Description: as §1
# SpAbp1-D1 = target: SpAbp1-D1
# Description: as §1
# SpBbc1 = target: SpBbc1
# Description: as §1
# SpBzz1-D1 = target: SpBzz1-D1
# Description: as §1
# SpBzz1-D2 = target: SpBzz1-D2
# Description: as §1
# SpCyk3 = target: SpCyk3
# Description: as §1
# SpHof1 = target: SpHof1
# Description: as §1
# SpHof1-2 = target: SpHof1-2
# Description: as §1
# SpHof1-3 = target: SpHof1-3
# Description: as §1
# SpHse1 = target: SpHse1
# Description: as §1
# SpLsb1 = target: SpLsb1
# Description: as §1
# SpLsb4 = target: SpLsb4
# Description: as §1
# SpMyo1 = target: SpMyo1
# Description: as §1
# SpNbp2 = target: SpNbp2
# Description: as §1
# SpPex13 = target: SpPex13
# Description: as §1
# SpRvs167 = target: SpRvs167
# Description: as §1
# SpSla1-D1-D2 = target: SpSla1-D1-D2
# Description: as §1
# SpSla1-D3 = target: SpSla1-D3
# Description: as §1
binder,measurement,setting,value
ALKQKKIPPPFKPHL,SPOT peptide array binding signal intensity,AgAbp1,43.5
same,SPOT peptide array binding signal intensity,AgBbc1,≤ 0
same,SPOT peptide array binding signal intensity,AgBem1-D1,4
same,SPOT peptide array binding signal intensity,AgBzz1-D1,43
same,SPOT peptide array binding signal intensity,AgBzz1-D2,22
same,SPOT peptide array binding signal intensity,AgCyk3,≤ 0
same,SPOT peptide array binding signal intensity,AgFus1,≤ 0
same,SPOT peptide array binding signal intensity,AgHof1,7.5
same,SPOT peptide array binding signal intensity,AgHse1,≤ 0
same,SPOT peptide array binding signal intensity,AgLsb1,≤ 0
same,SPOT peptide array binding signal intensity,AgLsb4,≤ 0
same,SPOT peptide array binding signal intensity,AgMyo5,≤ 0
same,SPOT peptide array binding signal intensity,AgNbp2,≤ 0
same,SPOT peptide array binding signal intensity,AgRvs167,≤ 0
same,SPOT peptide array binding signal intensity,AgSho1,≤ 0
same,SPOT peptide array binding signal intensity,AgSla1-D1-D2,≤ 0
same,SPOT peptide array binding signal intensity,AgSla1-D3,2.5
same,SPOT peptide array binding signal intensity,CaAbp1-D1,938
same,SPOT peptide array binding signal intensity,CaAbp1-D2,984
same,SPOT peptide array binding signal intensity,CaBbc1,≤ 0
same,SPOT peptide array binding signal intensity,CaBem1-D1,2
same,SPOT peptide array binding signal intensity,CaBzz1-D1,589
same,SPOT peptide array binding signal intensity,CaBzz1-D2,205
same,SPOT peptide array binding signal intensity,CaCyk3,≤ 0
same,SPOT peptide array binding signal intensity,CaFus1,19.5
same,SPOT peptide array binding signal intensity,CaHof1,0.5
same,SPOT peptide array binding signal intensity,CaHse1,0.5
same,SPOT peptide array binding signal intensity,CaLsb1,≤ 0
same,SPOT peptide array binding signal intensity,CaLsb4,≤ 0
same,SPOT peptide array binding signal intensity,CaMyo5,0.5
same,SPOT peptide array binding signal intensity,CaNbp2,15.5
same,SPOT peptide array binding signal intensity,CaRvs167,≤ 0
same,SPOT peptide array binding signal intensity,CaRvs167-3,4.5
same,SPOT peptide array binding signal intensity,CaSho1,≤ 0
same,SPOT peptide array binding signal intensity,CaSla1-D1-D2,≤ 0
same,SPOT peptide array binding signal intensity,CaSla1-D3,2
same,SPOT peptide array binding signal intensity,ScAbp1,29
same,SPOT peptide array binding signal intensity,ScBbc1,≤ 0
same,SPOT peptide array binding signal intensity,ScBem1-D1,≤ 0
same,SPOT peptide array binding signal intensity,ScBzz1-D1,9
same,SPOT peptide array binding signal intensity,ScBzz1-D2,3
same,SPOT peptide array binding signal intensity,ScCyk3,≤ 0
same,SPOT peptide array binding signal intensity,ScFus1,≤ 0
same,SPOT peptide array binding signal intensity,ScHof1,1
same,SPOT peptide array binding signal intensity,ScHse1,74
same,SPOT peptide array binding signal intensity,ScLsb1,≤ 0
same,SPOT peptide array binding signal intensity,ScLsb2,≤ 0
same,SPOT peptide array binding signal intensity,ScLsb3,≤ 0
same,SPOT peptide array binding signal intensity,ScLsb4,≤ 0
same,SPOT peptide array binding signal intensity,ScMyo3,≤ 0
same,SPOT peptide array binding signal intensity,ScMyo5,1
same,SPOT peptide array binding signal intensity,ScNbp2,≤ 0
same,SPOT peptide array binding signal intensity,ScPex13,≤ 0
same,SPOT peptide array binding signal intensity,ScRvs167,≤ 0
same,SPOT peptide array binding signal intensity,ScSho1,≤ 0
same,SPOT peptide array binding signal intensity,ScSla1-D1-D2,≤ 0
same,SPOT peptide array binding signal intensity,ScSla1-D3,8
same,SPOT peptide array binding signal intensity,SpAbp1-D1,20.5
same,SPOT peptide array binding signal intensity,SpBbc1,≤ 0
same,SPOT peptide array binding signal intensity,SpBzz1-D1,288
RRRDFGAPANKRPRR,SPOT peptide array binding signal intensity,AgAbp1,45
same,SPOT peptide array binding signal intensity,AgBbc1,223
same,SPOT peptide array binding signal intensity,AgBem1-D1,179
same,SPOT peptide array binding signal intensity,AgBzz1-D1,60
same,SPOT peptide array binding signal intensity,AgBzz1-D2,18
same,SPOT peptide array binding signal intensity,AgCyk3,5
same,SPOT peptide array binding signal intensity,AgFus1,374
same,SPOT peptide array binding signal intensity,AgHof1,57.5
same,SPOT peptide array binding signal intensity,AgHse1,156
same,SPOT peptide array binding signal intensity,AgLsb1,0.75
same,SPOT peptide array binding signal intensity,AgLsb4,56.5
same,SPOT peptide array binding signal intensity,AgMyo5,0.5
same,SPOT peptide array binding signal intensity,AgNbp2,39
same,SPOT peptide array binding signal intensity,AgRvs167,6
same,SPOT peptide array binding signal intensity,AgSho1,10
same,SPOT peptide array binding signal intensity,AgSla1-D1-D2,27.5
same,SPOT peptide array binding signal intensity,AgSla1-D3,4.75
same,SPOT peptide array binding signal intensity,CaAbp1-D1,106
same,SPOT peptide array binding signal intensity,CaAbp1-D2,126
same,SPOT peptide array binding signal intensity,CaBbc1,546
same,SPOT peptide array binding signal intensity,CaBem1-D1,52.5
same,SPOT peptide array binding signal intensity,CaBzz1-D1,116
same,SPOT peptide array binding signal intensity,CaBzz1-D2,124
same,SPOT peptide array binding signal intensity,CaCyk3,17
same,SPOT peptide array binding signal intensity,CaFus1,241
same,SPOT peptide array binding signal intensity,CaHof1,0.5
same,SPOT peptide array binding signal intensity,CaHse1,2.25
same,SPOT peptide array binding signal intensity,CaLsb1,≤ 0
same,SPOT peptide array binding signal intensity,CaLsb4,67.5
same,SPOT peptide array binding signal intensity,CaMyo5,2.25
same,SPOT peptide array binding signal intensity,CaNbp2,138
same,SPOT peptide array binding signal intensity,CaRvs167,16
same,SPOT peptide array binding signal intensity,CaRvs167-3,4.5
same,SPOT peptide array binding signal intensity,CaSho1,116
same,SPOT peptide array binding signal intensity,CaSla1-D1-D2,66
same,SPOT peptide array binding signal intensity,CaSla1-D3,4.75
same,SPOT peptide array binding signal intensity,ScAbp1,79
same,SPOT peptide array binding signal intensity,ScBbc1,65
same,SPOT peptide array binding signal intensity,ScBem1-D1,94
same,SPOT peptide array binding signal intensity,ScBzz1-D1,32
same,SPOT peptide array binding signal intensity,ScBzz1-D2,29
same,SPOT peptide array binding signal intensity,ScCyk3,100
same,SPOT peptide array binding signal intensity,ScFus1,163
same,SPOT peptide array binding signal intensity,ScHof1,2
same,SPOT peptide array binding signal intensity,ScHse1,584
same,SPOT peptide array binding signal intensity,ScLsb1,4.5
same,SPOT peptide array binding signal intensity,ScLsb2,1.5
same,SPOT peptide array binding signal intensity,ScLsb3,810
same,SPOT peptide array binding signal intensity,ScLsb4,15.5
same,SPOT peptide array binding signal intensity,ScMyo3,9
same,SPOT peptide array binding signal intensity,ScMyo5,11
same,SPOT peptide array binding signal intensity,ScNbp2,76.5
same,SPOT peptide array binding signal intensity,ScPex13,8.25
same,SPOT peptide array binding signal intensity,ScRvs167,31.8
same,SPOT peptide array binding signal intensity,ScSho1,688
same,SPOT peptide array binding signal intensity,ScSla1-D1-D2,611
same,SPOT peptide array binding signal intensity,ScSla1-D3,25
same,SPOT peptide array binding signal intensity,SpAbp1-D1,30.5
same,SPOT peptide array binding signal intensity,SpBbc1,18
same,SPOT peptide array binding signal intensity,SpBzz1-D1,225
same,SPOT peptide array binding signal intensity,SpBzz1-D2,≤ 0
same,SPOT peptide array binding signal intensity,SpCyk3,4
same,SPOT peptide array binding signal intensity,SpHof1,367
same,SPOT peptide array binding signal intensity,SpHof1-2,21.5
same,SPOT peptide array binding signal intensity,SpHof1-3,342
same,SPOT peptide array binding signal intensity,SpHse1,108
same,SPOT peptide array binding signal intensity,SpLsb1,1.5
same,SPOT peptide array binding signal intensity,SpLsb4,406
same,SPOT peptide array binding signal intensity,SpMyo1,19
same,SPOT peptide array binding signal intensity,SpNbp2,42
same,SPOT peptide array binding signal intensity,SpPex13,15
same,SPOT peptide array binding signal intensity,SpRvs167,12.2
same,SPOT peptide array binding signal intensity,SpSla1-D1-D2,≤ 0
same,SPOT peptide array binding signal intensity,SpSla1-D3,8

# Reference: the supplement of paper PMC4466140
